TRPML1 ag: human mucolipin-1 channel agonism; activation, % (concentration not given with the values); TRPML1-expressing cells, Ca2+ dye fluorescence, FDSS; hit rate 0.12% among 410,000; AID 624414; note: 0% is about no effect
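Tetracycline-induced TRPML1-DL cells are seeded and incubated overnight before loading with a no-wash Ca2+ dye and quencher. Agonist activity is taken from the 110 s fluorescence read following compound pin-transfer on an FDSS, before EC80 54-4 challenge.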
PKM2 act: activators of human pyruvate kinase M2. P14618. purified PKM2, Kinase-Glo ATP luminescence, activation; response scale: 0% is enzyme alone, no compound. Potency, µM (top dose mostly 57.5 µM), for the others: at the top dose activation, usual class: activators. hit rate 0.34% among 260,000. AID 1631; active = well fitted activation curve with a large enough effect; note: potency is the fitted concentration of half-maximal effect; % is set by controls: 0 for no effect and ±100 for the full control effect; nearly all actives have a fitted effect of over 55% in size
Target sequence (P14618 whole entry, looked up): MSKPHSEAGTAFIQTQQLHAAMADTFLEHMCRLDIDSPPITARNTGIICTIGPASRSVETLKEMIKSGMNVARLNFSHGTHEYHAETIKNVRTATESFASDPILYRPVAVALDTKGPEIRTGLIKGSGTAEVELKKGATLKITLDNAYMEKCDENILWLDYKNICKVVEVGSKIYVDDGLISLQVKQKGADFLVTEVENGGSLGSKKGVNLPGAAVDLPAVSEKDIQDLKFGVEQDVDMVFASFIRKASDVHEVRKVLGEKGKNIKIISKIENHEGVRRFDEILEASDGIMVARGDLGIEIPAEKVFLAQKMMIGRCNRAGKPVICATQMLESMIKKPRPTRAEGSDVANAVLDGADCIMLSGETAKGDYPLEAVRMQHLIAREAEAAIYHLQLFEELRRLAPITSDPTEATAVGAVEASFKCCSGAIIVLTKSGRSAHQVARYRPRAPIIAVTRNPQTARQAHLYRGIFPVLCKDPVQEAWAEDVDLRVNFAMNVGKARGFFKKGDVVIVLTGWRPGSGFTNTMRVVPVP
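hPK-M2, >95% pure; 0.1 mM ADP / 0.5 mM PEP final; imidazole pH7.2 buffer w/ 7 mM MgCl2, 50 mM KCl; 1 h RT; Kinase-Glo lum. Intermediate enzyme activity for dual inhibitor/activator qHTS.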
TRPML1 blocker: human mucolipin-1 channel inhibition. activity change, negative = inhibition, % (concentration not given with the values). AID 624415. Q9GZU1. hit rate 0.02% among 390,000. TRPML1-inducible cells, Ca2+ dye fluorescence, FDSS; hits give low values; inhibition of EC80 agonist-evoked calcium signal; in the data active = activity change below about -50%;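 note: stimulus is agonist 54-4 at its EC80 concentration; % is set by controls: 0 for no effect and ±100 for the full control effect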
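Tet-induced TRPML1-DL cells loaded with Ca8 no-wash calcium dye were read kinetically on FDSS. Compound addition was followed by EC80 agonist 54-4 (4 uM final); inhibition was read over 110 s.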
TSG101-PTAP inh: blocks PTAP/TSG101 interaction to inhibit HIV-1 budding; 340,000 tested, under 10 active; Potency, µM (top dose mostly 115 µM), for the others: at the highest dose activity change, negative = inhibition, most hits filed as inhibitors; AID 493005; Fluorescence polarization, FITC-PTAP peptide / Tsg101 binding; Q99816; active = well fitted inhibition curve with a large enough effect in the main read-out, with a control signal flat, not every such curve was filed as active; note: potency is the fitted concentration of half-maximal effect; % of control where 0% means no effect
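Compounds were pin-transferred onto Tsg101 binding domain (10 uM final) in HEPES pH 7.5 buffer, then FITC-PTAP peptide was added at 50 nM final. After 20 min at RT, polarization reported peptide displacement across a qHTS concentration series.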
IL2 activator: activators of IL-2. IL-2 activation reporter assay, cell-based qHTS; stimulated with anti-CD3/CD4/CD28 beads; in transgenic mouse T cells. activation, % (series mostly up to about 46 µM). hit rate 0.065% among 360,000. AID 652025; note: 0% is about no effect
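Readout is EGFP and DsRed signal by fluorescent plate cytometry after 18 h at 37 degrees C. Transgenic mouse T cells (750/well) received compound for 60 min before bead stimulation (anti-CD3, anti-CD4, anti-CD28); memory T cells served as non-tolerant control.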
BRCA1 expr up: BRCA1 expression activation; MCF7-BRCA1-FFLuc reporter, luminescence, 48 h; response scale: scaled: vehicle 0%, 10 µM genistein 100%; Potency, µM (series often up to 46.1 µM), for inactives: top-dose activation, hits mostly activators; hit rate 1.1% among 380,000; active = well fitted activation curve with a large enough effect; note: potency is the fitted concentration of half-maximal effect; nearly all actives have a fitted effect of over 80% in size
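MCF7 cells carrying a BRCA1-firefly luciferase reporter (2000 cells/well, phenol-red free MEM) were attached for 2 h at 37 °C, then given compounds for 48 h. Luminescence was read 15 min after luciferase reagent; activity normalized to genistein (10 microM) and DMSO.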
The depositor's hits bear a star; ? = inconclusive; · = no result given; ! = not active in a repeat; [ ] = dose if it differs, or a comment. Most compounds without a hit are left out; they make up all but 1.3% or so of the library. Cut-off read from the data, not from the text of the source, unless noted: active = activation above about 50%; inconclusive = mostly about 30% to 49%; inactive = weaker than that.

SMILES | TRPML1 ag | PKM2 act | TRPML1 blocker | TSG101-PTAP inh | IL2 activator | BRCA1 expr up
Clc1ccc(/C=N/N2CCN(Cc3ccccc3)CC2)cc1 | 0.7 | 0.2% | 7.7 | 2.0% | 1.0 | 32.3%
COc1ccc(OCCSc2ncnc3nc[nH]c23)cc1 | 0.2 | -1.6% | 7.1 | 0.2% | -1.1 | ?
Oc1oc(-c2ccccc2)nc1C=NCc1ccccc1 | 1.2 | 10.4% | -5.6 | -7.9% | -0.7 | 10µM*
C1=Cc2ccccc2/C1=C/c1ccc2c(c1)OCO2 | -0.3 | · | · | · | · | 58.5%
O=C(/C=C/c1ccc2c(c1)OCO2)c1ccc(F)cc1 | -0.2 | -15.9% | -14.5 | -6.5% | -1.3 | 52.4%
Cc1cccc(-n2ccnc2SCC(=O)Nc2ccccc2C(F)(F)F)c1 | 0.5 | · | -19.2 | · | · | 13.1%
COc1ccc(CN=Cc2[nH]c3ccc(Br)c(Cl)c3c2O)cc1 | 2.9 | -16.8% | 12.3 | 0.4% | -0.1 | -37.6%
Cc1cccc(NC(=O)CN(C)S(=O)(=O)c2ccc3c(c2)CCC(=O)N3)c1C | -1.1 | · | 24.3 | · | · | ·
FC(F)Oc1ccc(C2N=C(c3ccccc3)NO2)cc1 (stereo not given) | 1.9 | 2.0% | 5.3 | -1.9% | -2.3 | 4.47µM*
COC(=O)N/N=C/c1ccc(Oc2ccccc2)cc1 | 0.1 | 0.1% | 17.5 | 1.2% | -0.8 | 10µM*
CCCCc1ccc(NC(=O)CC(C)=O)cc1 | 0.0 | 1.2% | -12.0 | -7.7% | -1.8 | 44.5%
CSc1ccccc1OCc1cc(C(=O)N[C@H]2CCCCNC2=O)no1 | 0.1 | 0.3% | -2.9 | -0.3% | -2.8 | 11.2µM*
Cc1ccc(NC(=O)Nc2cccc(F)c2)nc1 | · | -2.8% | · | 0.5% | 0.4 | 3.16µM*
Cc1cc(C)c2c(N)c(C(=O)Nc3ccccc3C(F)(F)F)sc2n1 | 2.4 | · | -18.4 | · | · | ·
CC(=O)c1cccc(NC(=O)c2sc(-n3nc(C)c(Cc4ccc5c(c4)OCO5)c3C)nc2C)c1 | 1.2 | · | -20.6 | · | · | ·
COC(=O)C1=C(C)N(Cc2ccccc2)C(=S)N[C@H]1c1ccccc1 | 64.6* | ? | -22.5 | -18.0% | -0.1 | -9.9%
Clc1ccc2nc3c4ccccc4cnn3c2c1 | 0.2 | -5.7% | -5.3 | -7.5% | -1.1 | ?
C(=N\Nc1nc2ccccc2[nH]1)/c1cccs1 | 0.0 | -51.9% | -4.4 | -0.2% | 2.5 | 10µM*
Cc1ccc(/C=N/NC(=O)C(O)c2ccccc2)o1 (stereo not given) | 0.6 | 0.3% | -1.3 | -2.1% | -1.4 | -2.2%
O=C(NCCCc1ccccc1)c1cccc(Br)c1 | -1.3 | · | 26.2 | -7.4% | 1.3 | 12.6µM*
O=C(CCN1CCN(c2ccccc2)CC1)Nc1ccc(OCc2ccccc2)cc1 | -0.5 | -5.1% | 1.4 | -6.4% | -0.3 | 28.1%
CCCCCCn1c(=O)[nH]c2nc3cc(N)c(C)cc3nc2c1=O | 69.8* | ? | -7.8 | ? | 19.4 | -35.1%
Cc1ccc(NC(=O)/C=C/c2ccc3c(c2)OCO3)nc1 | 1.0 | -5.3% | -5.6 | -10.5% | 0.4 | 1.58µM*
CC(=O)c1ccc(N2CCN(c3ncccn3)CC2)cc1 | 0.1 | 0.4% | 8.3 | -3.7% | 0.6 | 10µM*
Cc1cc(C)n2c(Nc3ccccc3)c(-c3ccc(C)o3)nc2n1 | -0.8 | · | · | · | · | 14.8%
SMILES | TRPML1 ag | PKM2 act | TRPML1 blocker | TSG101-PTAP inh | IL2 activator | BRCA1 expr up
CC(=O)N1CCc2ccc(S(=O)(=O)Nc3ccccc3Cl)cc21 | 0.2 | 12.6µM* | -1.6 | -3.5% | 0.0 | 29.5%
CNc1ccc(/C=C(\C#N)c2ccccn2)cc1[N+](=O)[O-] | -0.2 | -2.9% | -1.2 | 5.0% | 2.4 | 10µM*
CC(=O)c1sc(NC(=O)c2ccc(Cl)cc2)nc1C | -0.2 | 3.9% | -1.9 | -3.5% | 0.6 | 3.16µM*
O=C(COc1ccc(F)cc1Br)Nc1ccccc1N1CCCC1 | -0.5 | · | -1.9 | · | -2.5 | -26.1%
NS(=O)(=O)c1ccc(CCNC(=O)c2ccc(Br)s2)cc1 | 0.1 | 1.6% | 15.3 | -1.5% | -0.5 | -2.3%
CC(=O)Nc1sc(N/N=C/c2ccc(C)cc2)nc1-c1ccc(C)cc1 | -0.3 | 7.08µM* | -10.0 | 0.6% | 1.7 | 20.3%

Source: PubChem BioAssay
